Assay [1] is described as follows: reducers of endogenous Her2 protein level, primary screen, SKBR3 breast tumor cells, AlphaScreen, ATP viability (AID 461;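 active = Her2 level under about 52% in both replicate screens, with viability over 70% of control, limit read from the data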;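 for Her2 level: lower value means less Her2 protein in the cells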;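 for viability: percent of carrier control wells set as 100% viability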). To be noted: 18-24 h, measured here: SKBR3 viability, ATP luminescence, at 10 µM. On the technique in general: Alpha assays give light when donor and acceptor beads are brought close together.
Assay [2] has as its target Receptor tyrosine-protein kinase erbB-2 (Homo sapiens) (UniProt P04626). Described as above. The note with it: 18-24 h, at 10 µM, stronger effect = lower value.
A short description of assay [3]: SK-BR-3 cell growth inhibitors, pilot screen, 24 h, human (AID 572;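 active = viability at or below 10% of carrier control in both of two separate runs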;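 note: compound exposure lasted between 18 and 24 h rather than exactly 24 h; 100% = carrier-treated control wells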). The note with it: SK-BR-3 viability, CellTiter-Glo luminescence, at 10 µM, stronger effect = lower value. On the technique in general: ATP-based viability assays read luminescence as a measure of living cells.
Assay [4] is described as follows: HUVEC growth inhibition – cell-based, human, primary screen (AID 575;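 active = viability at or below 30% in both replicate assays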;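 note: 100% = median of untreated cell wells with 0.1% DMSO on each plate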). The note with it: HUVEC proliferation, CellTiter-Glo luminescence, 72 h; at 10 µM; stronger effect = lower value.
The nature of assay [5]: growth inhibitors of H69AR lung tumor, primary screen, human, duplicate replicates (AID 580;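 active = viability at or under a set limit in both replicates, limit being median viability minus 3 SD, cut at about 48% in these data, passing the limit was not always enough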;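 note: 100% = mean luminescence of untreated wells and 0% = no signal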). To be noted: H69AR lung tumor cells viability, ATP luminescence, 72 h; at 10 µM; stronger effect = lower value.
The nature of assay [6]: reversal of MRP1-mediated doxorubicin resistance, pilot screen, H69AR cells, doxorubicin co-treatment (AID 601;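 active = viability loss from added drug above about 55%, and viability with drug at most 40%, in both replicates, limit read from the data, passing the limit was not always enough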). To be noted: CellTiter-Glo, 72 h, at 10 µM; for differential viability (reversal): stronger effect = higher value.
A short description of assay [7]: 384-well plate pilot, post-Golgi transport modulator project, inhibition of yeast transport mutant growth (AID 636; in the data active = inhibition above about 31%). To be noted: absorbance 615 nm, about 18 h, stronger effect = higher value.
A short description of assay [8]: growth suppression of yeast trafficking mutant, preliminary HTS, modulators of trafficking downstream of Golgi apparatus project, 1536-format plate, OD 615 nm (AID 637; in the data active = inhibition above about 30%). The note with it: yeast transport mutant growth, absorbance 615 nm, 18 h; stronger effect = higher value.
Assay [9] in a line: OD615 S. cerevisiae growth inhibition, permissive medium, pilot counter-assay, permissive growth control for S. cerevisiae lifespan shortening project (AID 705;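 active = growth inhibition above 25% in both replicates, a cutoff set 3 SD above the mean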). To be noted: OD615, 24 h, at 10 µM, stronger effect = higher value.
Assay [10] is described as follows: Restrictive medium S. cerevisiae growth inhibition, OD615, pilot screen of yeast lifespan reduction project, restrictive growth control (AID 706;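 active = growth inhibition above a set limit, 3 SD over mean compound inhibition, in both replicates, cut at about 43% in these data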;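 note: modified DeaD lifespan yeast strain shifted to restrictive glucose medium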). To be noted: OD615, 48 h, at 10 µM, stronger effect = higher value.
Assay [11] can be described thus: viability gain of MRP-1-high H69AR cells under doxorubicin, pilot screen, MRP-1 activator project, CellTiter-Glo, duplicate (AID 807;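 active = viability increase at or above a cutoff of the median across tested compounds plus 3 SD, cut at about 8.5% in these data, passing the limit was not always enough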;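 note: compound pretreatment 18-22 h then 72 h combined with doxorubicin; 0% = doxorubicin alone and 100% = vehicle without doxorubicin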). To be noted: H69AR viability with doxorubicin, CellTiter-Glo luminescence; at 10 µM; stronger effect = higher value.
The nature of assay [12]: growth suppression of beta-catenin knockout HCT116, pilot screen, human colon tumor cells (AID 823;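 active = cell viability at or below a set limit in both duplicate runs, the limit being the all-compound median minus 4 SD, cut at about 23% in these data, passing the limit was not always enough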;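 note: 0% = wells killed by 20 µM Hyamine and 100% = untreated DMSO cell wells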). The note with it: CellTiter-Glo, 60 h, at 10 µM, stronger effect = lower value.
A short description of assay [13]: growth suppression of PTEN-deleted HCT116, pilot screen, cell-based, HCT116 clonal line, CellTiter-Glo (AID 824;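 active = viability at or below 27.92% in each of two runs, the all-compound median minus 4 SD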;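 note: 0% = 20 µM Hyamine control and 100% = vehicle cell control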). The note with it: 60 h, at 10 µM, stronger effect = lower value.
Assay [14] in a line: inhibitors of the yeast RAM network, pilot screen, dse1pr::URA3 reporter, 5-FOA selection (AID 869;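 active = inhibition over a set limit, the all-compound mean plus 3 SD, in both replicate runs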;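 note: 0% = DMSO wells with no growth and 100% = 10 µM 1-NA-PP1 with full growth; RAM network block rescues cells from 5-FOA so hits raise OD615 growth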). The note with it: S. cerevisiae dse1pr::URA3 5-FOA growth, OD615, 2 d; at 10 µM; stronger effect = higher value; strain carries analog-sensitive mutant Cbk1 kinase.
The nature of assay [15]: RAM signaling pathway blockade in yeast – S. cerevisiae, Pdr1DBD-CYC8 efflux-inhibited sensitized strain, primary screen (AID 1298).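 Note: 0% = DMSO untreated cells without growth and 100% = 10 µM 1-NA-PP1 full growth; higher means more yeast growth rescued from 5-FOA killing.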 To be noted: S. cerevisiae cbk1-as DSE1-URA3 strain, 5-FOA growth OD615, 2 d; at 50 µM; stronger effect = higher value.
Setting [16] is: H69AR cells + 2 uM doxorubicin, measured here: viability with 2 uM doxorubicin, stronger effect = lower value.
Where [17] appears, read: H69AR cells, compound alone cytotoxicity.

By viability is commonly meant a read-out of living cells in per cent, often relative to untreated cells. One may read the inhibition as the change of the read-out against control, counted positive when it falls.

Inconclusive results are not listed. The source made the active and inactive calls.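 Rule for the calls, unless noted: active = RAM network inhibition above 8.4% in each of two replicates, 3 SD over the compound average; inconclusive = above 8.4% inhibition in only one replicate; inactive = 8.4% inhibition or less in each replicate.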

Sequence of Receptor tyrosine-protein kinase erbB-2 (Homo sapiens) (P04626 whole entry, looked up): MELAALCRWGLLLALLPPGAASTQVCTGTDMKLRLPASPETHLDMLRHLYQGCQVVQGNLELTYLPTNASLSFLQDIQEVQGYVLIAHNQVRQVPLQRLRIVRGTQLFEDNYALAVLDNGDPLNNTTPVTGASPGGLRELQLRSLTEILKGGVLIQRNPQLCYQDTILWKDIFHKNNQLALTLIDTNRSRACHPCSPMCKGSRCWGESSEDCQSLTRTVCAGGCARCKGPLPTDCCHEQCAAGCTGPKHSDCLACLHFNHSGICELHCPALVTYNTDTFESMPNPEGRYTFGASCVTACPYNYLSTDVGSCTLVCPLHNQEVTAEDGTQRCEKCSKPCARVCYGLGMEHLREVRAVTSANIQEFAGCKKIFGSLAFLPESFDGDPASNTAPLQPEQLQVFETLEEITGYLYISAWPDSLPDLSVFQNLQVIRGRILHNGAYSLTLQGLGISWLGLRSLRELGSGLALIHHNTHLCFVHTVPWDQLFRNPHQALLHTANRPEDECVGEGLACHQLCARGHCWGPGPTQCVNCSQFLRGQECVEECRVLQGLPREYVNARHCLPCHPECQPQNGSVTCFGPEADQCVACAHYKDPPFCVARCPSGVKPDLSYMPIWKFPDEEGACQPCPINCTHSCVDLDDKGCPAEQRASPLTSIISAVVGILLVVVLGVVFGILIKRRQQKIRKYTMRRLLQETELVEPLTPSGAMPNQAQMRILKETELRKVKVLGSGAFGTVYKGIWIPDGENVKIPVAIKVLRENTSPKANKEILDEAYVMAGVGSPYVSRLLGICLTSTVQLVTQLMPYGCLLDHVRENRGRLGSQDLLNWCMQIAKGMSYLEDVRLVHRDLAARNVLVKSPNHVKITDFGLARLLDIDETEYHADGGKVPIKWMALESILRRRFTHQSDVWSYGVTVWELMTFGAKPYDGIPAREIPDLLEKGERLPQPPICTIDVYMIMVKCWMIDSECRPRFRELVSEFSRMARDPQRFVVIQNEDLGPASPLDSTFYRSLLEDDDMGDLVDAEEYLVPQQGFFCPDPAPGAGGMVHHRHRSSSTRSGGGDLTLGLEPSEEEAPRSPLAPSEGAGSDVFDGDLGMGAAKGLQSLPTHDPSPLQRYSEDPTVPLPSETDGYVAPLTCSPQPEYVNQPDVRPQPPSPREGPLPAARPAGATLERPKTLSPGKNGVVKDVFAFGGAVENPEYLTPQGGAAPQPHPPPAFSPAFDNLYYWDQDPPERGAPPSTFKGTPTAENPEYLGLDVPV

On to `Cc1cccc(CN2CCC(CNC(=O)C3CCCN(S(=O)(=O)c4cnc[nH]4)C3)CC2)c1` (stereo not given), for which the viability was 98% in assay [1]; 98% (inactive) in [3]; 98.8% (inactive) in [4]; 89.8% (inactive) in assay [5]; 87.6% in assay [6] (setting [16]); 89.8% in assay [6] (setting [17]). For the same molecule, the viability in assay [12] is 101% (inactive); in assay [13] it was 106% (inactive). Further, the Her2 level in [2] is 95.5% (inactive). The differential viability (reversal) in [6] (H69AR cells + 2 uM doxorubicin) was 2.14% (inactive). Also, the inhibition in assay [7] was -5.2% (inactive); in assay [8], -0.66% (inactive); in assay [14], 1.33% (inactive). For the same molecule, the growth inhibition in assay [9] is -0.3% (inactive); in assay [10], -2.77% (inactive). Also, the viability increase in [11] was 0.07% (inactive). Moreover, in assay [15], the RAM network inhibition is 4.03% (inactive).
Take `Cc1cccc(Cn2c(SCCN3CCCCC3)nc3c2c(=O)[nH]c(=O)n3C)c1`: the viability in assay [1] was 75%; in [3], 75% (inactive); in [4] it was 75.6% (inactive); in assay [5] it was 73.7% (inactive); in assay [6] (setting [16]) it was 79.8%; in [6] (setting [17]), 73.7%. Also, the results for the viability in [12] and in assay [13] were 92.4% (inactive) and 83.1% (inactive), respectively. For the same molecule, the Her2 level in [2] was 96.5% (inactive). The differential viability (reversal) in assay [6] (H69AR cells + 2 uM doxorubicin) is -6.01% (inactive). In addition, the results for the inhibition in assay [7], in assay [8] and in assay [14] were -1.73% (inactive), 5.5% (inactive) and 2.78% (inactive), respectively. Further, the growth inhibition in assay [9] was -16.1% (inactive); in [10], -11.3% (inactive). Moreover, in assay [11], the viability increase is -2.89% (inactive). Further, the RAM network inhibition in assay [15] was 0.26% (inactive).
In the case of `CCCCN(C)C(=O)c1ccc(CS(=O)(=O)c2ccccc2C)o1`, the viability in assay [1] was 93%; in [3] it was 93% (inactive); in [4], 120% (inactive); in [5], 81.3% (inactive); in assay [6] (setting [16]) it was 87.2%; in [6] (setting [17]) it was 81.3%. Moreover, the results for the viability in [12] and in [13] were 93.8% (inactive) and 91.7% (inactive), respectively. Besides, in [2], the Her2 level is 86.5% (inactive). Moreover, the differential viability (reversal) in assay [6] (H69AR cells + 2 uM doxorubicin) is -5.93% (inactive). For the same molecule, the values for the inhibition in assay [7], in [8] and in [14] were 1.28% (inactive), -2.17% (inactive) and -0.45% (inactive), respectively. Further, the growth inhibition in [9] is 6.16% (inactive); in assay [10], 14.7% (inactive). Also, the viability increase in [11] is -1.67% (inactive). Moreover, the RAM network inhibition in assay [15] was 3.61% (inactive).
Regarding `CC1(C)C(c2ccccc2)=NC(c2ccccc2)N1O` (stereo not given), the viability is 86.5% in assay [1]; 86.5% (inactive) in assay [3]; 98% (inactive) in assay [4]; 91.4% (inactive) in [5]; 83% in assay [6] (setting [16]); 91.4% in assay [6] (setting [17]). In addition, the viability in assay [12] was 95.6% (inactive); in assay [13] it was 96.5% (inactive). Also, in assay [2], the Her2 level is 82% (inactive). In assay [6] (H69AR cells + 2 uM doxorubicin), the differential viability (reversal) was 8.36% (inactive). Further, the inhibition in assay [7] is -0.78% (inactive); in assay [8] it was -9% (inactive); in [14], 0.165% (inactive). Further, the values for the growth inhibition in assay [9] and in assay [10] were -0.065% (inactive) and -4.8% (inactive), respectively. Besides, the viability increase in assay [11] was -1.73% (inactive). Besides, the RAM network inhibition in assay [15] is 3.18% (inactive).
Take `Cn1c(=O)c2c(nc(CN3CCN(Cc4ccccc4)CC3)n2Cc2cccc(Cl)c2)n(C)c1=O`: the viability in assay [1] is 93.5%; in assay [3] it was 93.5% (inactive); in [4] it was 69.9% (inactive); in assay [5] it was 57.7% (inactive); in [6] (setting [16]) it was 20.9%; in assay [6] (setting [17]) it was 57.7%. Further, the viability is 60.8% (inactive) in assay [12] and 58.7% (inactive) in [13]. In addition, the Her2 level in assay [2] was 81.5% (inactive). The differential viability (reversal) in [6] (H69AR cells + 2 uM doxorubicin) was 36.9% (inactive). The inhibition was -6.67% (inactive) in assay [7], 5.5% (inactive) in [8] and 1% (inactive) in [14]. The results for the growth inhibition in [9] and in assay [10] were 3.47% (inactive) and -0.975% (inactive), respectively. Besides, the viability increase in assay [11] is -2.86% (inactive). Also, the RAM network inhibition in assay [15] was 4.53% (inactive).

The record behind these values is PubChem BioAssay.
